Compounds without any hit were thinned out: in the full panel of roughly 83,000, 20% have a hit.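 Testing used 96-well plates and a 48-hour single-concentration exposure. Example: -40 means 40% of the starting cells died.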 A number with no mark means an inactive call. Calls of active or inactive are those of the source. Rule for the calls: active = growth percent below 10; inactive = the rest.
What follows are compounds tested on HL-60(TB) leukemia (assay: NCI-60 one-dose screen, 48 h (100 = growth as untreated, 0 = no growth, -100 = all killed)). Details: 10 µM unless noted.

Structure (SMILES) | growth
CS(=O)(=O)OC1CC(n2ccc(=O)[nH]c2=O)OC1COC(c1ccccc1)(c1ccccc1)c1ccccc1 (stereo not given) | 97.6%
COc1cc(/C=C/C(=O)c2ccc(Nc3nc(Nc4ccc(F)cc4)nc(Nc4ccc(Cl)cc4)n3)cc2)cc(OC)c1OC | -32.1% (active)
NC(C(=O)O)C(O)c1ccco1 (stereo not given) | 116%
Cc1nnc(Nc2ccc(NC(=O)Nc3ccc(Cl)cc3)cc2)c2ccccc12 | -34.8% (active)
O=C1Nc2ccccc2SC1C1SC(=S)N(Cc2ccccc2)C1=O (stereo not given) | 0.669% (active)
COc1ccc(NC(=O)n2nc(/C=C\c3ccc(O)c(OC)c3)cc2/C=C\c2ccc(O)c(OC)c2)cc1 | 5.32% (active)
O=C(Nc1ccc(-n2ccc3c(NC(=O)c4ccccc4)nccc32)cc1)c1cccc(C(F)(F)F)c1 | 16.8%
COc1cc(OC)cc(-c2ccc(-c3ccc(C(=N)N)o3)o2)c1 | 4.66% (active)
O=CNc1c(Cl)cc2c(c1Cl)Cc1cc([N+](=O)[O-])ccc1-2 | 17.5%
O=c1c2c(=NCCN3CCCC3)cc3c(=O)n(CCCN4CCOCC4)c(=O)c4ccc(c(O)n1CCCN1CCOCC1)c2c4-3 | -34.7% (active)
O=S(=O)(NCCNc1nccc(-c2c(-c3ccc(F)c(O)c3)nc3occn23)n1)c1ccc(Cl)cc1 | 96.6%
COC(=O)C(c1ccccc1)C(CC(=O)c1ccccc1)c1ccccc1 (stereo not given) | 92.5%
NCCn1cc(-c2nc(-c3c[nH]c4ncccc34)cs2)c2cc(F)ccc21 | 62%
CCCCCCCCCCCCCCCCn1cc[n+](C)c1 | 45.7%
Nc1ccc(S(=O)(=O)Nc2cc(I)cc(I)c2)cc1 | -75% (active)
CCCCN(CCCC)C(=N)c1ccnc2ccccc12 | 64.8%
O=C(c1nnc(Nc2ccccc2Br)o1)c1c[nH]c2ccccc12 | 103%
COc1ccc(-c2nc(Cl)c3c(C)nn(-c4ccc(F)cc4)c3n2)cc1 | 98.3%
S=C1SCN(Cc2ccccc2)CN1Cc1ccccc1 | 16.5%
COc1cc(/C=N/NC(=O)c2cnn3c2NC(c2ccccc2)C3)cc(OC)c1OC (stereo not given) | 81.1%

Structure (SMILES) | growth
Cc1ccccc1NC(=O)c1sc2nc3c(cc2c1N)C(=O)CCC3 | 36%
CCCC(CCC)(C(N)=O)C(=O)O | 104%
O=c1nc(N2CCOCC2)oc2c(-c3cccc4ccccc34)cccc12 | 93.6%
Cc1ccc(S(=O)(=O)N(CCC(=O)O)c2ccccc2)cc1 | 92.1%
COc1ccc(Cn2cc3c(c2-c2cc(OC)c(OC)c(OC)c2)CCc2c(CO)noc2-3)cc1 | -36.2% (active)
Cc1ccc(O)c(NC(=O)c2cccc(Nc3ccnc(C(F)(F)F)c3)c2)c1 | -11.8% (active)
CCOC(=O)Cc1cnn(C)c1NC(=O)c1ccc(Cl)cc1NC(C)=O | 102%
COc1cccc2c1C(=O)c1c(O)c3c(c(O)c1C2=O)C[C@@](O)(C(=O)CO)C[C@@H]3O[C@H]1C[C@H](N)[C@@H](O)[C@H](C)O1 | 3.13% (active)
CC(C)(C)C1CCC(=NO)CC1 (stereo not given) | 110%
COc1ccc(Cc2cnc(NC(=O)c3sc4ccccc4c3Cl)s2)cc1 | -50.3% (active)
CCCCCCCCCCCCCCCCCC(=O)[O][Sn]([CH2]CCC)([CH2]CCC)[CH2]CCC | -18.5% (active)
NC(=O)[C@@H]1Cc2ccccc2CN1C(=O)c1ccc2c(c1)Cc1ccccc1-2 | 72.2%
COc1cnc2c(c1)C(=O)c1c-2n(CCCN2CCCC2)c(=O)c2cc(Cl)ccc12 | 27.9%
CC1(C)CC[C@]2(CO)CC[C@]3(C)[C@H](CC[C@@H]4[C@@]5(C)CC[C@H](O)C(C)(C)[C@@H]5CC[C@]43C)[C@H]2[C@H]1O | 117%
COc1ccc(NC(=O)Nc2ccc(Nc3nc(C)cc(Nc4ccc(C)cc4)n3)cc2)cc1 | -55.4% (active)
COc1cc(Cl)cc(-c2nn(-c3cccc(NC(=O)Nc4cccc(C(F)(F)F)c4)c3)cc2-c2ccncc2)c1 | -7.89% (active)
Cn1ccc(Nc2nccc(Oc3ccc(C(=O)Nc4cccc(F)c4)c(Cl)c3)n2)c1 | 95.4%
CC(C)C1CCC(C)C(O)C1 (stereo not given) | 103%
C#CCn1cnc2c(Nc3cccc(NC(=O)CCl)c3)ncnc21 | 7.89% (active)
CN1C(=O)N(C)C2(c3ccccc3)OC(=S)NC12c1ccccc1 (stereo not given) | 95.6%

Source: PubChem BioAssay (NCI)
